Inconclusive results are not listed. Calls of active or inactive are those of the source. Unless noted, the call rests on the fitted dose curve; in most records, active means well fitted curve in the direction sought with a large enough effect in the repeat runs; inconclusive means weak or mixed curves; inactive means no such curve, though single readings can be large; an effect the other way counts as inactive or inconclusive.
Experiments:
[1] = A CellTox Green Cytotoxicity Assay to monitor cytotoxicity in HepG2 cells - 24 hour (AID 1224878); further: nearly all actives have a fitted effect of over 45% in size
Summary of the method: (§1)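 Fluorescent DNA-binding dye, 600 HepG2 cells/well, 5 h preincubation then compound in DMSO; same plates read at 0–40 h, 37 C.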

[2] = A CellTox Green Cytotoxicity Assay to monitor cytotoxicity in HepG2 cells - 40 hour (AID 1224879); further: nearly all actives have a fitted effect of over 40% in size
Summary of the method: as §1

[3] = qHTS RealTime-Glo MT Cell Viability Assay in HEK293 cells - 0 hour (AID 1224880); further: top concentration of the series differs between compounds; nearly all actives have a fitted effect of over 45% in size
Summary of the method: (§2)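 Measured as luminescence from the same continuously cultured HEK293 wells at successive time points (0, 8, 16, 24, 32, 40 h) after compound addition. Reagent present from seeding; dosing at 5 h; incubation 37 C.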

[4] = A CellTox Green Cytotoxicity Assay to monitor cytotoxicity in HepG2 cells - 0 hour (AID 1224882); further: nearly all actives have a fitted effect of over 35% in size
Summary of the method: as §1

[5] = A CellTox Green Cytotoxicity Assay to monitor cytotoxicity in HepG2 cells - 32 hour (AID 1224883); further: nearly all actives have a fitted effect of over 50% in size
Summary of the method: as §1

[6] = A CellTox Green Cytotoxicity Assay to monitor cytotoxicity in HEK293 cells - 8 hour (AID 1224884); further: nearly all actives have a fitted effect of over 35% in size
Summary of the method: (§3)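 Homogeneous no-lysis format: HEK293 cell suspension mixed with CellTox Green reagent, seeded, incubated 5 h at 37 C/5% CO2, then dosed by pintool with compound in DMSO.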

[7] = qHTS RealTime-Glo MT Cell Viability Assay in HepG2 cells - 16 hour (AID 1224885); further: nearly all actives have a fitted effect of over 50% in size
Summary of the method: (§4)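 Viability was tracked continuously by NanoLuc luminescence from prosubstrate reduced by living HepG2 cells, at successive time points over 40 h of compound exposure. Cells with reagent were preincubated 5 h at 37 °C before compound addition.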

[8] = qHTS RealTime-Glo MT Cell Viability Assay in HEK293 cells - 24 hour (AID 1224886); further: top concentration of the series differs between compounds; nearly all actives have a fitted effect of over 50% in size
Summary of the method: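 Viability tracked continuously by luminescence as live cells reduce a prosubstrate for NanoLuc; HEK293 cells preincubated 5 h, compound-treated at 37 C, and read at 0, 8, 16, 24, 32 and 40 h.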

[9] = qHTS RealTime-Glo MT Cell Viability Assay in HEK293 cells - 8 hour (AID 1224887); further: top concentration of the series differs between compounds; nearly all actives have a fitted effect of over 50% in size
Summary of the method: as §2

[10] = A CellTox Green Cytotoxicity Assay to monitor cytotoxicity in HepG2 cells - 8 hour (AID 1224890); further: nearly all actives have a fitted effect of over 45% in size
Summary of the method: as §1

[11] = qHTS assay to identify small molecule antagonists of the estrogen receptor alpha (ER-alpha) signaling pathway using the BG1 cell line in the presence of 0.1 nM 17-beta-estradiol - cell viability counter screen (AID 1259241); further: nearly all actives have a fitted effect of over 40% in size
Summary of the method: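 Viability in VM7Luc4E2 cells after 22 hr compound exposure under 0.1 nM 17beta-estradiol stimulation, by CellTiter-Fluor.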

[12] = qHTS assay to identify small molecule antagonists of the androgen receptor (AR) signaling pathway using the MDA cell line in the presence of 0.5 nM R1881 - cell viability counter screen (AID 1259242); further: nearly all actives have a fitted effect of over 45% in size
Summary of the method: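 Human breast carcinoma MDA-kb2 cells, cultured without CO2, receive compounds alongside 0.5 nM (final) R1881 agonist. After 16 hr at 37C, viability is taken as live-cell protease signal.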

[13] = target: Estrogen receptor (Homo sapiens) (UniProt P03372); experiment: qHTS assay to identify small molecule antagonists of the estrogen receptor alpha (ER-alpha) signaling pathway using the BG1 cell line in the presence of 0.1 nM 17-beta-estradiol (AID 1259244); further: nearly all actives have a fitted effect of over 50% in size
Summary of the method: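 Seeding of stripped-serum-adapted VM7Luc4E2 cells, 24 h attachment, compound transfer, then 0.1 nM final 17beta-estradiol; after 22 h incubation, ONE-Glo reagent and luminescence reading.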

[14] = qHTS assay to identify small molecule HDAC inhibitors (AID 1259364)
Summary of the method: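 After a 2 hr compound incubation (37C, 5% CO2), HCT-116 cells seeded at 1,500/well the day before received HDAC-Glo reagent; signal read as luminescence after 30 min at room temperature.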

[15] = qHTS assay to identify small molecule HDAC inhibitors - cell viability counter screen (AID 1259365)
Summary of the method: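 Cytotoxicity was gauged in wild-type HCT-116 cells after a brief 2hr treatment with DMSO-dissolved compounds at 37C and 5% CO2, using CellTiter-Glo luminescence developed for 30min at room temperature.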

[16] = A CellTox Green Cytotoxicity Assay to monitor cytotoxicity in HEK293 cells - 32 hour (AID 1224881); further: nearly all actives have a fitted effect of over 40% in size
Summary of the method: as §3

[17] = A CellTox Green Cytotoxicity Assay to monitor cytotoxicity in HEK293 cells - 16 hour (AID 1224888); further: nearly all actives have a fitted effect of over 35% in size
Summary of the method: as §3

[18] = qHTS RealTime-Glo MT Cell Viability Assay in HepG2 cells - 0 hour (AID 1224889); further: nearly all actives have a fitted effect of over 50% in size
Summary of the method: as §4

[19] = target: Androgen receptor (Homo sapiens) (UniProt P10275); experiment: qHTS assay to identify small molecule antagonists of the androgen receptor (AR) signaling pathway using the MDA cell line in the presence of 0.5 nM R1881 (AID 1259243); further: nearly all actives have a fitted effect of over 50% in size
Summary of the method: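 Cells: MDA-kb2 (MMTV-luc). Stimulus: 0.5 nM R1881. Time: 16 hr, 37C, no CO2. Detection: ONE-Glo luminescence after 30 min at RT.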

[20] = qHTS assay to identify small molecule phospholipidosis (PLD) inducers (AID 1259344; active means well fitted curve in the direction sought with a large enough effect; an effect the other way counts as inactive or inconclusive)
Summary of the method: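 Read-out is LipidTOX Red fluorescence (ex 595/em 615) imaged in HepG2 cells after 24 h compound exposure at 37 C, with Hoechst nuclear counterstain (ex 352/em 461) allowing per-cell normalisation.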
On the % scale 0 is the no-effect control and ±100 the full control effect.

Sequence of Estrogen receptor (Homo sapiens) (P03372 whole entry, looked up): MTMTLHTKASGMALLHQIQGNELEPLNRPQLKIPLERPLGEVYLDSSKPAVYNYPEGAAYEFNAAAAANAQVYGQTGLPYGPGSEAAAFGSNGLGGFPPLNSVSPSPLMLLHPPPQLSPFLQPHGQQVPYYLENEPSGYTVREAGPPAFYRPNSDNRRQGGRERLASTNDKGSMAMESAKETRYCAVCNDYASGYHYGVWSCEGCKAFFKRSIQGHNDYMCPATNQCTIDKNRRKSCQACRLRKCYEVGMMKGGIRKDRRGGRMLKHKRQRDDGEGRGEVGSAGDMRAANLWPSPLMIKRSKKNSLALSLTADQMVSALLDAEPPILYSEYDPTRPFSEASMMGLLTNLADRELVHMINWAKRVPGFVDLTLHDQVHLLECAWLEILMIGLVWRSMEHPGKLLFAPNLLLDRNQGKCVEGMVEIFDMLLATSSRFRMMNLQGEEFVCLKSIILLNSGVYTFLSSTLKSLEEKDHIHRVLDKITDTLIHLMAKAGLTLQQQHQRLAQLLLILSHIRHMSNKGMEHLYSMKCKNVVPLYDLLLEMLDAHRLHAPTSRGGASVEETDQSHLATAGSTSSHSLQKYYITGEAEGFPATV
Sequence of Androgen receptor (Homo sapiens) (P10275 whole entry, looked up): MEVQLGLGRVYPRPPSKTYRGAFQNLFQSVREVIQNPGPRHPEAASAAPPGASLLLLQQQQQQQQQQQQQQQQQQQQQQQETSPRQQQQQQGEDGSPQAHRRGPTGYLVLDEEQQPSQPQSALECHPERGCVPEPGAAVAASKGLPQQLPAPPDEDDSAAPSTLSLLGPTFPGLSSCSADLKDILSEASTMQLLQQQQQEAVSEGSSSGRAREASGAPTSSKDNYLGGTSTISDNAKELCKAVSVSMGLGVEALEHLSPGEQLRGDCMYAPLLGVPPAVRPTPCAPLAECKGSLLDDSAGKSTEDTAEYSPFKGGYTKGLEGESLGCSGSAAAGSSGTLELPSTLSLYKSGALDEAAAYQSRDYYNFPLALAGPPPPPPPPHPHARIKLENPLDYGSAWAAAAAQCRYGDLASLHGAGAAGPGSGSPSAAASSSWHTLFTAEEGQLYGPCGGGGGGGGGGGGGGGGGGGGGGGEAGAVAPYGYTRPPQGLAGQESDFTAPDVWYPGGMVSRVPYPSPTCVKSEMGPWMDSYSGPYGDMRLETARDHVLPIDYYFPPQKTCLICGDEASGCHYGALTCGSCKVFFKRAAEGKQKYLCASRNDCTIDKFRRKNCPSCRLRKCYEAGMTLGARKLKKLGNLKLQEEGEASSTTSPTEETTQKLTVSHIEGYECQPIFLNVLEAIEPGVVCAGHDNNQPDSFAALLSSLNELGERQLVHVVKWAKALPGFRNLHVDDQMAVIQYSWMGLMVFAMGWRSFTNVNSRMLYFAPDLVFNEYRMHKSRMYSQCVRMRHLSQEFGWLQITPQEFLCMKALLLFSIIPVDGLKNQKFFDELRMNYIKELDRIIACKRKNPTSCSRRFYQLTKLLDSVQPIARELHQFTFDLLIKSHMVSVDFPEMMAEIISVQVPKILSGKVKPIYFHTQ

CCCCOCCCC
inactive: Potency [1] | Potency [2] | Potency [3] | Potency [4] | Potency [5] | Potency [6] | outcome [7] | outcome [8] | outcome [9] | Potency [10] | outcome [11] | outcome [12] | outcome [13] | Potency [14] | outcome [15]

CC(CN1CC(=O)NC(=O)C1)N1CC(=O)NC(=O)C1 (centres undefined)
inactive: Potency [2] | Potency [3] | Potency [16] | Potency [4] | Potency [5] | Potency [6] | outcome [7] | outcome [8] | outcome [9] | Potency [17] | Potency [18] | Potency [10] | outcome [11] | outcome [12] | Potency [19] | Potency [14] | outcome [15]

CCC(C)SSC(C)CC (centres undefined)
inactive: Potency [1] | Potency [2] | Potency [3] | Potency [16] | Potency [4] | Potency [5] | outcome [7] | outcome [8] | outcome [9] | Potency [17] | Potency [10] | outcome [11] | outcome [12] | outcome [15]

CC1(C)C(=O)C(C)(C)C1=O
inactive: Potency [1] | Potency [2] | Potency [3] | Potency [16] | Potency [4] | Potency [5] | outcome [7] | outcome [8] | outcome [9] | Potency [17] | outcome [11] | outcome [12] | Potency [19] | Potency [14] | outcome [15]

CN(C)CCCN(C)C
inactive: cytotoxicity [1] -15.5% [at 6.97 µM] | activity change, negative = cytotoxicity [3] -1.25% [at 6.97 µM] | cytotoxicity increase [16] -0.385% [at 6.97 µM] | cytotoxicity [4] -10.6% [at 6.97 µM] | cytotoxicity increase [6] -3.24% [at 6.97 µM] | activity change, negative = cytotoxic [7] 0.141% [at 6.97 µM] | activity change, negative = cytotoxicity [8] 3.07% [at 6.97 µM] | activity change, negative = cytotoxicity [9] -0.912% [at 6.97 µM] | activity change [17] -1.52% [at 6.97 µM, hits give high values] | activity change, negative = cytotoxicity [18] -4.9% [at 6.97 µM] | cytotoxicity increase [10] -9.61% [at 6.97 µM] | viability change, negative = cytotoxic [12] 2.3% [at 8.39 µM] | activity change, negative = inhibition [14] 2.55% [at 8.39 µM] | activity change, negative = cytotoxicity [15] 1.58% [at 8.39 µM]

Clc1cc(Cl)c(Cl)c(Cl)c1Cl
inactive: Potency [1] | Potency [2] | Potency [3] | Potency [16] | Potency [4] | Potency [6] | outcome [7] | outcome [8] | outcome [9] | Potency [17] | Potency [18] | Potency [10] | outcome [11] | outcome [12] | Potency [14] | outcome [15]

O=CN1CCCCC1
inactive: Potency [2] | Potency [3] | Potency [16] | Potency [4] | Potency [5] | Potency [6] | outcome [7] | outcome [8] | outcome [9] | Potency [17] | Potency [18] | Potency [10] | outcome [11] | outcome [12] | outcome [13] | Potency [14] | outcome [15]

N=C(N)N1CCc2ccccc2C1
inactive: cytotoxicity [1] -11.7% [at 6.97 µM] | cytotoxicity increase [2] -14.4% [at 6.97 µM] | activity change, negative = cytotoxicity [3] -0.804% [at 6.97 µM] | cytotoxicity increase [16] -11.6% [at 6.97 µM] | cytotoxicity increase [5] -12.5% [at 6.97 µM] | cytotoxicity increase [6] -15.6% [at 6.97 µM] | activity change, negative = cytotoxic [7] 0.556% [at 6.97 µM] | activity change, negative = cytotoxicity [8] 2.27% [at 6.97 µM] | activity change, negative = cytotoxicity [9] 2.38% [at 6.97 µM] | activity change [17] -13.7% [at 6.97 µM, hits give high values] | activity change, negative = cytotoxicity [18] -7.09% [at 6.97 µM] | cytotoxicity increase [10] -13.8% [at 6.97 µM] | activity change, negative = cytotoxicity [11] 9.23% [at 8.39 µM] | viability change, negative = cytotoxic [12] -5.28% [at 8.39 µM] | Potency [20] | activity change, negative = cytotoxicity [15] -4.02% [at 8.39 µM]

Source: PubChem BioAssay (Tox21)
